ELG1 genotox: genotoxicity induction in ELG1-luciferase HEK293T cells; 330,000 compounds, 1.3% hits; HEK293T ELG1-luciferase reporter, luminescence, 16 h; Potency, µM (top dose mostly 46 µM), usual class: activators; note: nearly all actives have a fitted effect of over 60% in size
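Step 1: seed 2,000 HEK293T ELG1-luciferase cells per well. Step 2: add compound or DMSO, incubate 16 hr at 37 °C. Step 3: ONE-Glo, 30 min at room temperature, read luminescence.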
Rab9 prom act: Rab9 promoter activation; Huh7 Rab9 promoter-luciferase reporter, luminescence, 24 h; Potency, µM (highest dose often 9.22 µM), hits mostly activators; 320,000 compounds, 2.8% hits; AID 485297; note: nearly all actives have a fitted effect of over 60% in size
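Steps: seed 1500 Huh7 Rab9-luc cells per well, rest 2 h at 37 °C; add compound in DMSO; incubate 24 h; add luciferase reagent, 10 min ambient; read luminescence.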
SMN2 splice enh: SMN2 splice variant enhancement | HEK293 SMN2-luciferase splicing reporter, luminescence, 30-36 h | Potency, µM (top dose mostly 46.1 µM), usual class: activators | 210,000 compounds, 2.8% hits | AID 1458; note: nearly all actives have a fitted effect of over 55% in size
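qHTS luciferase splicing reporter: luminescence rises when SMN2 exon 7 is included in transfected HEK293 cells. Compound exposure lasted 30-36 h at 37C, with 4.5 mM final sodium butyrate as control, followed by a ONE-Glo read.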
FLuc counter: counter-screen for miR-21 project: firefly luciferase inhibitors or activators. 360,000 compounds, 6.9% hits. purified FLuc, Km substrates, luminescence inhibition. Potency, µM (top dose mostly 57.5 µM), actives largely listed as inhibitors. P08659; note: nearly all actives have a fitted effect of over 55% in size
Target sequence (P08659 whole entry, looked up): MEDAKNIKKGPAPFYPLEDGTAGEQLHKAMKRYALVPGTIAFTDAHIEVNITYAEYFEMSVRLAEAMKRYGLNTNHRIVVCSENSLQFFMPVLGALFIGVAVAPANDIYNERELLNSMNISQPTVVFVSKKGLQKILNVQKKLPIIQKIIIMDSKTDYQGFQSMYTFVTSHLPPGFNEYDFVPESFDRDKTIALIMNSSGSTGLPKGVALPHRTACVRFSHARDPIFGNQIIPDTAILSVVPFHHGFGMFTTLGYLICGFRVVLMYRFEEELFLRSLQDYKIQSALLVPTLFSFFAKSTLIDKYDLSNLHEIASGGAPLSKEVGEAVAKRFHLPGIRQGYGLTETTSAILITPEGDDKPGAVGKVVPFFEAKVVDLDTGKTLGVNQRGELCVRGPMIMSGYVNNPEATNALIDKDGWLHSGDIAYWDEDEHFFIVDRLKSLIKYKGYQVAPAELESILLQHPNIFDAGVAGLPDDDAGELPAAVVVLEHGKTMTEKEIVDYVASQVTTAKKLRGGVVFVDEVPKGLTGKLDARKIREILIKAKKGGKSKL
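Biochemical qHTS of compounds, final roughly 60 µM downward over six points, against 10 nM purified firefly luciferase using Km concentrations of substrates (10 uM D-luciferin, 10 uM ATP) in Tris acetate pH 7.5 buffer; luminescence output.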
NPC1 prom act: NPC1 promoter activation. 320,000 compounds, 2.4% hits. Potency, µM (series often up to 9.22 µM), most hits filed as activators. Huh7 NPC1 promoter luciferase reporter, 24 h; note: nearly all actives have a fitted effect of over 60% in size
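Stably transfected Huh7 (NPC1 promoter→luciferase), 1500 cells/well in Opti-MEM + 10% FBS, 2 h settle, then compound 24 h at 37 °C. Luminescence after 10 min with Amplite reagent.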
A number is an active result; . = inactive; ? = inconclusive; / = not tested or not shown; ! = a repeat was not active; [ ] = dose if it differs, or a comment. A selection: hits, their analogues and other compounds. The true share with any hit is near 7.4%. Calls come from the whole dose curve; as a rule, active = well fitted curve in the direction sought with a large enough effect; inconclusive = small, poorly fitted or top-dose-only effect, or another doubt; inactive = no such curve, though single readings can be large; an effect the other way counts as inactive or inconclusive.

SMILES	ELG1 genotox	Rab9 prom act	SMN2 splice enh	FLuc counter	NPC1 prom act
C1CCC(N=C(NC23CC4CC(CC(C4)C2)C3)N2CCOCC2)CC1	/	.	.	/	.
CCOC(=O)c1ccc(NC(=O)CN2C(=O)CSC2=O)cc1	.	.	.	21µM	.
COc1ccc(NC(=O)O/N=C/c2ccc(N(C)C)cc2)cc1	.	.	/	21µM	.
Nc1nccc(/C=C/c2c(F)cccc2Cl)n1	?	?	?	24µM	.
CSc1nnc2c(n1)c(C)nn2-c1cccc(C)c1	.	.	.	13µM	.
C[C@H]1CC2C3CCC4=CC(=O)C=C[C@]4(C)[C@@]3(Cl)[C@@H](O)C[C@]2(C)[C@@]1(O)C(=O)CO (stereo not given in full)	/	.	/	/	.
C=CCn1c(N)c(C(=O)Nc2ccccc2OC)sc1=S	.	.	/	?	.
N/C(=N\c1nc2ccccc2o1)NC(=O)c1ccccc1	8.2µM	?	.	?	4µM
CCOC(=O)c1sc(NC(=O)Nc2ccc(Cl)cc2)nc1C	.	?	?	2.7µM	4µM
Cc1nnc(NC(=O)c2csc3c2CCCC3)s1	?	.	.	?	.
CCN(CC)C(=O)c1sc(NC(=O)c2ccc(Br)o2)c(C(=O)OC)c1C	.	.	.	.	.
O=C(N/N=C/c1ccc(OC(=O)c2cccs2)cc1)c1ccccn1	7.3µM	3.2µM	/	1.5µM	2.5µM
COc1ccc(CNC(=O)Cn2nc3c(cc2=O)CCCC3)cc1	/	/	/	.	/
CSc1ccccc1OCc1cc(C(=O)N2CCCC(C)C2)no1 (stereo not given)	5.2µM	1.4µM	/	6.7µM	1.6µM
N#C/C(C(=O)c1ccccc1)=C1/CCCN1	.	.	/	.	.
C=CCNc1nc(-c2ccc(O)c(C(N)=O)c2)cs1	?	.	.	?	.
COc1ccc(/C=C/c2nc(C#N)c(N3CCC(C)CC3)o2)cc1OC	/	/	.	.	/
Cc1c(CC(=O)N[C@@H](C)C(=O)O)c(=O)oc2cc3occ(-c4ccccc4)c3cc12	.	.	/	21.3µM	.
O=c1cc2c(n[nH]1)-c1ccccc1CC2	.	.	/	.	.
COc1cc(C(=O)Nc2cccc(-c3cn4cccnc4n3)c2)cc(OC)c1OC	.	.	.	?	.
O=C(/C=C/c1cccs1)N1CCCC1	.	.	/	.	.
CCOc1ccc2nc(Cl)sc2c1	.	.	.	.	.
COc1ccc(C2=Nc3ccccc3OC2)cc1	0.517µM	1.58µM	?	0.849µM	1.58µM
Cc1ccc(NC(=O)Nc2cccn(Cc3c(F)cccc3Cl)c2=O)cc1	.	.	.	7.6µM	.
CCCn1nnc(NC(=O)c2ccc3ccccc3c2)n1	.	?	/	15µM	?
SMILES	ELG1 genotox	Rab9 prom act	SMN2 splice enh	FLuc counter	NPC1 prom act
C=CCNC(=O)c1ccc(NC(=O)C2=CSCCO2)cc1	?	0.79µM	/	12µM	0.89µM
CCn1cc(C2=NOC(C(=O)Nc3ccc4c(c3)OCO4)C2)c(C)n1 (stereo not given)	.	.	.	.	.
CNc1nc2c(Cl)cc(Cl)cc2s1	.	.	/	.	.
COc1cc2cc(C)c(SCC(=O)N3CCOCC3)nc2cc1OC	.	.	/	.	.
COc1ccc2c(c1)O[C@@H](c1cccc(C(F)(F)F)c1)[C@H](OC(=O)NCc1ccc3c(c1)OCO3)C2=O	/	/	.	/	/
COc1ccc(CNC(=O)c2ccc(Cn3c(=O)c4cccn4c4cccnc43)cc2)c(OC)c1	/	/	/	.	/
Cc1cc(/C=C2\SC(=S)NC2=O)c(C)n1C1CC1	.	?	.	6.75µM	?
CC(C)(C)C1COc2ccccc2N1C(=O)c1cccc(Cl)c1 (stereo not given)	.	.	/	.	.
CCCCn1c(N)c(N(CC(C)C)C(=O)c2cc(C)oc2C)c(=O)[nH]c1=O	.	.	/	.	.
CCn1c(SCC(=O)Nc2ccc(C(C)=O)cc2)nc2c([nH]c3ccccc32)c1=O	16µM	.	/	.	.
Cc1onc(-c2ccccc2Cl)c1C(=O)N(C)CC(=O)Nc1ccc(F)c(F)c1F	.	.	/	.	.
N#Cc1c(/N=C/N2CCOCC2)sc2c1CCCCC2	5.8µM	2.51µM	11.2µM	5.36µM	3.98µM
Cc1ccnc(NC(=O)CSc2ccc3c(c2)OCCO3)c1	18µM	.	/	?	.
COc1ccc(-c2cccc(C(=O)Nc3cccc(C(=O)O)c3)c2)cc1	?	3.16µM	14.1µM	12µM	3.16µM
O=C(Nc1cccc(Cl)c1)NC1CCN(C2CCCCC2)C1 (stereo not given)	.	.	/	.	.
Cc1cc(NC(=O)NCc2ccccc2)c(=O)n(Cc2ccccc2F)c1	.	.	/	5.4µM	.
C[n+]1cc[nH]c1SCC(=O)c1ccccc1	18µM	?	.	24µM	?
O=C(c1cc(-c2ccccc2O)on1)N1CCCCC1	/	/	20µM	8.5µM	/
O=C(CN(C(=O)CCC(=O)Nc1nccs1)c1cccc(F)c1)NCc1ccccc1	?	.	/	.	.
Cc1cccc(NC(=O)CCNC(=O)c2ccc(Br)cc2)c1	?	?	/	13µM	.
COc1ccc(CC(=O)Nc2cccc(-c3nnc(-c4cccc(C)c4)o3)c2)cc1OC	.	.	.	?	.
Cc1nc2ccccc2c(=O)n1/N=C/c1c(O)ccc2ccccc12	.	.	/	.	.
O=[N+]([O-])c1ccc(N=Nc2c(Cl)cc(O)cc2Cl)cc1	.	.	/	2.7µM	.
Cc1cc(C(=O)CSc2nnc3ccccn23)c(C)n1-c1ccccc1	?	?	.	0.19µM	?
COc1ccccc1Oc1coc2cc(OCC(N)=O)ccc2c1=O	.	.	/	.	.
SMILES	ELG1 genotox	Rab9 prom act	SMN2 splice enh	FLuc counter	NPC1 prom act
COc1ccc(/C=C2\SC(=O)N(CCNC(=O)CCS(=O)(=O)c3ccc(C)cc3)C2=O)cc1	?	2.82µM	15.8µM	9.53µM	?
CCCCc1ccc(-c2ccc(Br)cc2O)nc1	1.3µM	0.794µM	?	0.849µM	1.41µM
Brc1ccc(/C=N/Nc2ccccc2)cc1	?	?	.	17µM	.
Cc1cnc(NC(=O)C2CCC(C(C)(C)C)CC2)s1 (stereo not given)	.	?	/	19µM	.
COc1cccc2oc3cc(C#CC4(O)CCCCC4)ccc3c(=O)c12	0.41µM	0.35µM	/	0.6µM	0.35µM
COc1ccc(NC(=O)c2ccc(-c3ccc([N+](=O)[O-])cc3)o2)cc1	.	.	.	.	.
CN1CCN(Cc2nc(N)nc(Nc3ccc4c(c3)OCCO4)n2)CC1	?	4µM	.	?	3.5µM
CC1(C)Cc2nc3sc(C(N)=O)c(N)c3cc2CO1	.	?	/	?	.
Cc1occc1-c1nnc(SC(C)C(=O)Nc2ccccc2F)o1 (stereo not given)	?	2.82µM	/	.	?
Cc1ccc(-n2nc(-c3ccc(F)cc3)c3cnc4cc5c(cc4c32)OCO5)cc1C	/	/	.	.	/

Assay outcomes: PubChem BioAssay, National Center for Advancing Translational Sciences (NCATS)
